NPR1 activator: GC-A stimulated cGMP production enhancers – HEK293 GC-A cells, cGMP TR-FRET, EC30 ANP, primary screen | Atrial natriuretic peptide receptor 1 (Homo sapiens), P16066 | 0% at EC30 ANP, 100% saturating ANP | activation, % at 10 µM | hit rate 0.14% among 370,000; in the data active = activation above about 40%
Target sequence (P16066 whole entry, looked up): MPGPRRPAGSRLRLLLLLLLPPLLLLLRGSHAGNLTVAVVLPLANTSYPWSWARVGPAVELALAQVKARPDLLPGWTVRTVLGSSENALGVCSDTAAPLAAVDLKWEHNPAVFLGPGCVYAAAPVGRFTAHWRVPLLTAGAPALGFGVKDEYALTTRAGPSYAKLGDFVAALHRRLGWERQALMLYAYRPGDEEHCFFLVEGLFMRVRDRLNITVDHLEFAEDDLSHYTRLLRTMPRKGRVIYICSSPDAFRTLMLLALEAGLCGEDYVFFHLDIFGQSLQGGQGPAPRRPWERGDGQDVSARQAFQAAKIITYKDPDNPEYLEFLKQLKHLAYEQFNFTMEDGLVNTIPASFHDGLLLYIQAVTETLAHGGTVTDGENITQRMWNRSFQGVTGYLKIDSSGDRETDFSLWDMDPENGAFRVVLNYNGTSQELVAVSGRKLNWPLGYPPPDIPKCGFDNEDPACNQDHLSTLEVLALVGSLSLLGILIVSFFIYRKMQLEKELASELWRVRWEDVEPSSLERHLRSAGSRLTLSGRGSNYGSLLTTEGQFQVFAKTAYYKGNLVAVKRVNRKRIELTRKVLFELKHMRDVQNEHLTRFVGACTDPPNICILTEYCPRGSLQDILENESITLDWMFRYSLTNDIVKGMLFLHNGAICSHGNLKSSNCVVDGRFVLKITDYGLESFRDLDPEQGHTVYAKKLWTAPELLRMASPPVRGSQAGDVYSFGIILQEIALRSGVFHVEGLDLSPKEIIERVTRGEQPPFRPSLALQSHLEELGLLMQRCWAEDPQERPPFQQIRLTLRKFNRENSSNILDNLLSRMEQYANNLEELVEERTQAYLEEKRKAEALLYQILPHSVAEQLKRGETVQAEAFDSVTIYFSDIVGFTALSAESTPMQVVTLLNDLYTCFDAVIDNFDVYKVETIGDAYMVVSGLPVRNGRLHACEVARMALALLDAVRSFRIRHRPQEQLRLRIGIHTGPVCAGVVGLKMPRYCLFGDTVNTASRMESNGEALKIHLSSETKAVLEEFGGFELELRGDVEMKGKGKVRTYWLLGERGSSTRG
KLK7 zymogen act: proKLK7 zymogen activators, primary screen, biochemical, fluorescence intensity; Kallikrein-7 (Homo sapiens), P49862; purified proKLK7, EDANS-DABCYL substrate fluorescence; 100% is mature enzyme control, 0% vehicle; activation, % at 7 µM; hit rate 0.9% among 370,000;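 active = activation above the mean of all tested compounds plus 3 SD, computed per campaign excluding outliers beyond control limits, cut at about 13% in these data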
HIF activator: HIF pathway transcriptional activators, primary screen, cell-based, U2OS HRE-luciferase, luminescence; U2OS HRE-luciferase reporter; normalized: DMSO 0%, desferrioxamine 100%; activation, % at 7.5 µM (by protocol); hit rate 0.32% among 300,000;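 active = mean activation of at least 10% of the iron chelator positive control signal, with at least half of replicates also reaching 10%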
NPR2 activator: human GC-B receptor activators, primary screen, HEK293 GC-B cells, cGMP TR-FRET, EC30 CNP; activation, % at 10 µM; hit rate 0.11% among 370,000; AID 1920062, 2024; 0% at EC30 CNP, 100% saturating CNP;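 active = activation at 10 µM reaching about 35% in either raw or pattern-adjusted values, limit read from the data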
proKLK7 act conf: proKLK7 zymogen activators, confirmation, biochemical, fluorescence intensity, triplicate; shares compounds with KLK7 zymogen act; purified proKLK7, EDANS-DABCYL substrate fluorescence; scaled: vehicle 0, mature enzyme 100; activation, % at 7 µM; hit rate 68% among 3,200;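 active = activation, as change over the incubation, above the mean of all tested compounds plus 3 SD, cut at about 13% in these data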
EDANS interfere: EDANS-DABCYL substrate optical interference, artefact control for kallikrein-7 zymogen activator project, biochemical, fluorescence intensity, high throughput; shares compounds with KLK7 zymogen act; no enzyme, 4 h; solvent 0%, active enzyme control 100%; activation, % at 7 µM; hit rate 80% among 3,200;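 active = activation above the all-compound mean plus 3 SD, ignoring values outside control-based bounds, cut at about 4.8% in these data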;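 note: value is the 4 h activation minus the activation read at time zero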
EDANS interf: counter-screen for kallikrein-7 activators: EDANS-DABCYL interference, dose response; shares compounds with KLK7 zymogen act; EDANS-DABCYL peptide fluorescence interference, no enzyme; EC50, µM; hit rate 20% among 250; AID 720493;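 active = compounds that raise the fluorescence signal in this interference counterscreen, with EC50 at or below 10 µM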;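 note: intact quenched peptide substrate alone read at 355 nm excitation and 520 nm emission; signal is fluorescence gain from T0 to T4 after four hours at room temperature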
An asterisk follows results filed as active; . = no result given. An excerpt weighted towards active compounds, which were near 1.3% of everything screened.

SMILES | NPR1 activator | KLK7 zymogen act | HIF activator | NPR2 activator | proKLK7 act conf | EDANS interfere | others
COc1ccc(OC)c(/C=C/C(=O)OCC(=O)N2CCCCC2)c1 | 1 | 22* | . | -3 | 14* | 14*
Cc1ccc(/C=N/N=C/c2ccc(C)s2)s1 | 3 | -1 | 3 | 0 | . | .
COc1ccc2[nH]c(=O)cc(C(=O)O)c2c1 | -2 | 20* | 1 | 2 | 39* | 45*
CC(=O)Nc1cccc(NC(=O)CSc2ncc(C(=O)Nc3ccccc3)c(=O)n2C)c1 | 20 | 100* | 8 | -7 | 6 | 13*
CC(C)(C)OC(=O)/C=C/[C@@H](CC1CCCC1)Sc1ccc(C(C)(C)C)cc1 | -1 | 0 | . | 2 | . | .
CCCC[C@H]1C2CC(OC(=O)Nc3ccccc3OC)C(C2)[C@H]2CCCCN21 (stereo not given in full) | 1 | 0 | . | 0 | . | .
CC(C)n1cc(C(=O)c2ccccc2O)cc(C#N)c1=O | -5 | -3 | 0 | -4 | . | .
COc1cc(C2Nc3ccccc3C(=O)N2NS(C)(=O)=O)c([N+](=O)[O-])cc1OC (stereo not given) | -5 | 6 | -1 | 0 | . | .
COc1ccc2cc3cc(C(=O)NCc4ccco4)oc3nc2c1 | 6 | 49* | 1 | -1 | -43 | -26
Cc1ccc(CNC(=O)CSc2nc3n[nH]c(C)c3c(=N)n2-c2cccc(C)c2)cc1 | -23 | 13* | 0 | -14 | 28* | 27*
Cc1cc(C)c(C#N)c(SCC(=O)c2ccccc2)n1 | -3 | 0 | 0 | -2 | . | .
Cc1cc(=O)oc2c(CN3CCCCC3)c(O)ccc12 | 5 | 118* | . | -1 | 71* | 73*
CCCc1cc(=O)oc2cc(C)cc(OCC(=O)N3CCC(C(N)=O)CC3)c12 | -1 | 17* | 0 | -5 | 4 | 10*
C=CCn1c(COc2ccccc2)nnc1SCC(=O)Nc1ccc(S(=O)(=O)Nc2cc(C)nc(C)n2)cc1 | 3 | 0 | . | 1 | . | .
COC(=O)c1ccc(CN2CC3CC(c4ccccc4)N4CCCC34C2=O)cc1 (stereo not given) | 0 | -26 | . | -5 | . | .
O=C(c1ccco1)N1CCN(C(=O)c2cnn3c(C(F)(F)F)cc(-c4cccs4)nc23)CC1 | 7 | 25* | 0 | 4 | -4 | 1
COc1ccc2nc(-c3ccccc3)cc(C(=O)OCC(=O)N3CCCCC3)c2c1 | -1 | -82 | . | 4 | . | .
CN(CCO)c1cccc2c1S(=O)(=O)N(Cc1cn(Cc3ccc(F)cc3)nn1)Cc1ccccc1O2 | 2 | 0 | . | 4 | . | .
Cc1coc2c1c(C)cc1oc(=O)c(CC(=O)N[C@H](C(=O)O)C(C)C)c(C)c12 | -2 | 23* | -1 | 0 | 29* | 37*
COc1ccc(/C=N/NC2=NS(=O)(=O)c3ccccc32)cc1 | 2 | 0 | -2 | 2 | . | .
COc1ccc(NC(=O)NCCc2ccc(Cl)cc2)cc1OC | 17 | 0 | 0 | -2 | . | .
Cc1c(-n2cc(C(=O)c3cc(F)ccc3O)cc(C#N)c2=O)c(=O)n(-c2ccccc2)n1C | -1 | 2 | 0 | 3 | . | .
Cc1cc(C)c(C#N)c(SCC(=O)Nc2nonc2N)n1 | 0 | 40* | 2 | -3 | 74* | 72*
COc1cc2sc(-c3ccc(S(C)(=O)=O)cc3)c(C(=O)NCCCCO)c2cc1OC | -1 | 31* | . | 4 | 22* | 32*
O=C(Nc1cccc(-c2nc3ccccc3[nH]2)c1)c1cccc(NC(=O)c2ccco2)c1 | 19 | 34* | -2 | 26 | 1 | 2
SMILES | NPR1 activator | KLK7 zymogen act | HIF activator | NPR2 activator | proKLK7 act conf | EDANS interfere | others
O=C1c2ccccc2NC(c2cccc([N+](=O)[O-])c2)N1CCc1ccccc1 (stereo not given) | -8 | 0 | 2 | -4 | . | .
Cc1ccc(N(CC(=O)Nc2ccc(-c3nc4ccc(C)cc4s3)cc2)S(C)(=O)=O)cc1 | 0 | 5 | 2 | 2 | . | .
CC(C)OCCCNC(=O)c1cc(-c2cccs2)nc2ccccc12 | 1 | 15* | 0 | 11 | 13* | 13*
CCC(NC(=O)CCc1c(C)c2cc3c(C)c(C)oc3cc2oc1=O)C(=O)N[C@@H](Cc1ccccc1)C(=O)O (stereo not given in full) | 3 | 14* | 0 | 5 | 13* | 8.7* | EDANS interf=>70
c1ccc2c(c1)NC(c1ccncc1)n1c-2nc2ccccc21 (stereo not given) | 3 | 29* | 2 | 3 | 0 | 3
Cn1c(-c2ccc(C=O)s2)nc2ccccc21 | -9 | 48* | 1 | -4 | 52* | 56*
C=CCn1c(N)c(C(=O)Nc2cccc(C)c2)c2nc3ccccc3nc21 | 15 | -1 | 0 | -11 | . | .
CCC[C@H]1[C@@H](NC(=O)C(c2ccccc2)c2ccccc2)CC[C@@]23CCCN2C(=O)CCC[C@@H]13 | -30 | . | . | -28 | . | .
COc1cc2c(cc1OC)CN(Cc1cc(=O)n3cc(C)ccc3n1)CC2 | 1 | 33* | . | 3 | 29* | 33*
Cc1ccc(Cn2cc(CN3[C@H](c4ccccc4)COc4cc(Br)ccc4S3(=O)=O)nn2)cc1 | -1 | -1 | . | 3 | . | .
CCC(=O)N[C@@H]1C[C@@H]2O[C@@H](CO)CC[C@@H]2O[C@@H]1CCc1ccc(-c2cccc(OC)c2)cc1 | -3 | 0 | . | -5 | . | .
CCN1C(=O)c2cccc3c(S(=O)(=O)N(C)C)ccc1c23 | 1 | 65* | . | 2 | 73* | 75*
Cc1cc(NC(=O)COC(=O)CSc2nc3cc(Cl)ccc3n2Cc2ccccc2)no1 | -4 | 13* | -2 | -13 | 4 | 2
CC(C)=CCC/C(C)=C/CNC(=O)C[C@H]1C[C@H](C(=O)N(C(C)C)C(C)C)[C@@]2(C)c3[nH]c4cc(-c5ccco5)ccc4c3CCN2C1=O | -7 | -4 | . | 2 | . | .
CCC(C)(C)NC(=O)Cn1c(=O)oc2cc(S(=O)(=O)N3CC(C)CC(C)C3)ccc21 (stereo not given) | 8 | 0 | 0 | 4 | . | .
CCOC(=O)CC(=O)CSc1nc(C)cc(C)c1C#N | -1 | 41* | 0 | -2 | 61* | 74*
CCN(CC)Cc1c(O)ccc2c(=O)c(Oc3ccccc3OC)coc12 | 2 | 15* | 1 | -5 | 44* | 33* | EDANS interf=8.6*
CC(C)N1CCc2c(sc(NC(=O)C(F)(F)F)c2-c2nc3ccccc3s2)C1 | 6 | . | . | -2 | . | .

Bioassay records as filed in PubChem BioAssay.
